# Bioassay records deposited in PubChem BioAssay by National Center for Advancing Translational Sciences (NCATS).
# A selection: hits, their analogues and other compounds. The true share with any hit is near 14%.
# CRE-bla Fsk = Cell signaling CRE-BLA (Fsk stim); CHO CRE-bla reporter (cAMP response element driving beta-lactamase), forskolin EC10, beta-lactamase ratio; Potency, µM (doses to about 38.2 µM), for the others: at the top dose activity change, negative = inhibition, usual class: activators; AID 662, 2007; 71,000 tested, 2.5% active; active = well fitted activation curve with a large enough effect in the signal ratio, with a control signal flat, not every such curve was filed as active; inconclusive = small, poorly fitted or top-dose-only effect, or effect the other way, or a change in a side signal; the % refers to the signal ratio; note: potency is the fitted concentration of half-maximal effect; % of control where 0% means no effect
#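 The 460nm/530nm emission ratio after CCF4 loading defined %Activity, from which AC50 values were obtained. CRE-bla CHO cells received compound dilution series together with an EC10 level of NKH 477 for 3 hours at 37 degrees Celsius.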
# 4MU fluor = qHTS Assay for Spectroscopic Profiling in 4-MU Spectral Region. compound autofluorescence, 340/450 nm, 4-MU equivalents; stronger effect = higher value. max dye-equivalent concentration, M. 59,000 tested, 11% active; in the data active = max dye-equivalent concentration above about 10 nM; inconclusive = mostly about 1.1 nM to 9.6 nM
#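 Intrinsic fluorescence at 340/450 nm (ex/em) was read after 15 min at room temperature in pH 8.0, 100 mM Tris. Each compound concentration expressed as 4-MU-equivalent concentration from a six-point 4-MU standard series on each plate.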
# A350 autofl = qHTS Assay for Spectroscopic Profiling in A350 Spectral Region; 59,000 tested, 11% active; AID 590, 2007; max dye-equivalent concentration, M; Compound autofluorescence, 340/450 nm, Alexa 350 dye-equivalents; stronger effect = higher value; in the data active = max dye-equivalent concentration above about 10 nM; inconclusive = mostly about 1.1 nM to 9.6 nM
# HSD17B inh = qHTS Assay for Inhibitors of HSD17B4, hydroxysteroid (17-beta) dehydrogenase 4. recombinant HSD17B10, NADH fluorescence kinetic. 75,000 tested, 7.6% active. 3-hydroxyacyl-CoA dehydrogenase type-2 (Homo sapiens), Q99714. Potency, µM (doses to about 57.1 µM), for inactives: at the top dose activity change, negative = inhibition, actives largely listed as inhibitors;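 note: the protocol describes HADH2 (HSD17B10) and not the HSD17B4 of the title; potency is the fitted concentration of half-maximal effect; % is set by controls: 0 for no effect and ±100 for the full control effect; nearly all actives have a fitted effect of over 70% in size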
#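 20 nM HADH2, pH 9.0 Tris/Tween; cpd preinc 15 min RT; start w/ 1 mM NAD+ + 90 uM b-hydroxybutyryl-CoA; kinetic fluor ex360/em450 q30s x 4 min; delta last-first.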
# HADH2 inh = qHTS Assay for Inhibitors of HADH2 (Hydroxyacyl-Coenzyme A Dehydrogenase, Type II); recombinant HADH2, NADH fluorescence, beta-hydroxybutyryl-CoA; Potency, µM (highest dose often 57.1 µM), without a hit: at the top dose activity change, negative = inhibition, most hits filed as inhibitors; 73,000 tested, 3.4% active; AID 886, 2007; note: potency is the fitted concentration of half-maximal effect; % is set by controls: 0 for no effect and ±100 for the full control effect; nearly all actives have a fitted effect of over 60% in size
# Target sequence (Q99714 whole entry, looked up, one chain of several): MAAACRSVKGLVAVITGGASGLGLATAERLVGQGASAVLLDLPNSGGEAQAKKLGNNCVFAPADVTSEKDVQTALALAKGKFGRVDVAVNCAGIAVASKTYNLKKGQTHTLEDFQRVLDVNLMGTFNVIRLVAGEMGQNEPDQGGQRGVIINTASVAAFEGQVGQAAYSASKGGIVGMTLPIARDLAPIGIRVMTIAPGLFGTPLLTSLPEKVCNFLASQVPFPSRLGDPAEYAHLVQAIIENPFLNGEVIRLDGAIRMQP
#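 20 nM HADH2 + cpd, 15 min RT; add 1 mM NAD+/90 uM beta-hydroxybutyryl-CoA; kinetic fluorescence 360/450 nm, 4 min. Tris-HCl pH 9.0, 0.01% Tween-20.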
# AID923 = qHTS Assay for Allosteric/Competitive Inhibitors of Caspase-1: Spectroscopic Profiling in AFC Spectral Region | compound fluorescence, AFC spectral region (405/520 nm) | Potency, µM (doses to about 57.5 µM), for the others: at the top dose fluorescence increase, most hits filed as activators | 75,000 tested, 1.1% active | AID 923, 2007; note: potency is the fitted concentration of half-maximal effect; 0% is about no effect
#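 Titrations up to 57 uM read every 20 sec for 3 min (405/520 nm) with 50 nM caspase 1 and 5 uM Ac-WEHD-AFC, pH 7.5 HEPES buffer. Fluorescence-vs-time intercept gave baseline, scaled against on-plate AFC standard.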
# Starred values were filed as active, the others as inactive; i = inactive; ? = inconclusive; . = no result shown; [ ] = remark or other dose. Unless noted, calls come from the whole dose curve; as a rule, active = well fitted curve in the direction sought with a large enough effect; inconclusive = small, poorly fitted or top-dose-only effect, or another doubt; inactive = no such curve, though single readings can be large; an effect the other way counts as inactive or inconclusive.
SMILES,CRE-bla Fsk,4MU fluor,A350 autofl,HSD17B inh,HADH2 inh,AID923
CN1/C(=C/C=N/n2cnnc2)C(C)(C)c2ccccc21,9%,8.1e-08M*,7.3e-08M*,?,7%,6%
Cc1cc(C)n(-c2ncnc3sc4c(c23)CC(C)CC4)n1 (stereo unspecified),?,.,.,25µM*,1%[11.4 µM],1%
Cc1cccc(-c2nnc3n2N=C(c2ccc(Br)cc2)CS3)c1,.,i,i,.,.,.
Cc1cc(C)c2c(N)c(C(=O)NCc3ccco3)sc2n1,?,1.2e-07M*,1.6e-07M*,7.9µM*,-3%,3%
CCn1c(=O)cc(OCC(=O)N2CCc3ccccc32)c2ccccc21,-10%,.,.,-5%,6%,0%
CCN1CCN(c2cc(C)c3cc(NC(=O)c4ccc5c(c4)OCO5)ccc3n2)CC1,4%,.,.,100%,?,-1%
Cc1oc(-c2ccc(F)cc2)cc1-c1nn2c(-c3ccco3)nnc2s1,-4%,i,i,16µM*,?,-4%
O=C(CCc1nc(-c2ccccc2)no1)NCc1ccco1,-7%,i,i,-2%,-23%,1%
CCOC(=O)c1oc2c(CN3CCN(C)CC3)c(O)ccc2c(=O)c1-c1ccccc1OC,3%,.,.,-2%,-5%,2%
N=C(N)S/C=C\C(=O)O,?,.,.,-6%,5µM*,5%
O=C(CSc1nnnn1-c1cccnc1)NCc1cccs1,?,i,i,-6%,?,1%
Cc1oc(-c2ccc(F)cc2)cc1-c1nn2c(-c3ccoc3C)nnc2s1,?,i,i,?,25µM*,-1%
Nc1ccc(S(=O)(=O)O)cc1,-10%,.,.,-19%,-5%,4%
O=c1[nH]c(CSc2nnc(-c3ccco3)n2-c2ccccc2)nc2sc3c(c12)CCC3,10µM*,i,i,-6%,15%,2%
COC(=O)c1cc(OC)c(OC)cc1NC(=O)c1ccoc1C,6%,1.5e-07M*,1.3e-07M*,13µM*,4µM*,0%
COC(=O)N1C2(C=CC1(C)C(=O)NCc1ccc(N(C)C)cc1)CCCCC2 (stereo unspecified),-4%,.,.,11%,-1%,-1%
O=c1ccnc(SCc2ccc(Cl)cc2)[nH]1,0%[7.6 µM],2e-08M*,2.1e-08M*,7%[11.4 µM],0%[11.4 µM],0%[11.5 µM]
O=C(c1ccncc1)N1CCC[C@@]2(CCN(c3ccccn3)C2)C1,-2%,i,i,-2%,3%,1%
Cc1cc(C(=O)OCC(=O)N2CCOCC2)c2ccccc2n1,12%,i,i,-14%,-8%,-1%
CCc1cccc(CC)c1N(COC)C(=O)Cn1nnc2ccccc21,.,5.8e-06M*,6.4e-06M*,.,.,.
Cc1c(C(=O)O)oc2c1C(O)CC(C)(C)C2 (stereo unspecified),-10%,1.4e-08M*,2.1e-08M*,8%,-3%,0%
CCn1ncc(Br)c1C(=O)Nc1sc2c(c1C(=O)OC)CCC2,?,3.4e-08M*,2.5e-08M*,10%,25µM*,0%
COc1ccc(-c2cc(C(F)(F)F)nc(N3CCCCC3)n2)cc1OC,?,4.9e-08M*,4.2e-08M*,32µM*,-22%,-1%
COc1cc(C(=O)Nc2cccc(-c3nc4cc(C)ccc4o3)c2)cc(OC)c1OC,.,.,.,43%,6%,-1%
CCC(C)COC(=O)C(C#N)c1nc2ccccc2nc1N1CCCCC1 (stereo unspecified),?,i,?,-4%,-2%,7%
O=C(Nc1ccn(-c2ccccc2)n1)c1ccc(S(=O)(=O)N2CCCCCC2)cc1,?,i,i,?,-12%,0%
O=S(=O)(c1ccccc1)N1CCC2(CCN(Cc3ccncc3)CC2)CC1,13%,i,i,6%,5%,0%
c1ccc(CNc2nc(-c3ccc4c(c3)OCO4)nc3ccccc23)cc1,7%,i,i,?,?,4%
CC1CCN(c2nc(-c3ccncc3)nc3ccccc23)CC1,7.9µM*,.,.,-2%,-2%,5%
